ClpP mod = qHTS Assay for Activators of ClpP; purified B. subtilis ClpP, FRET peptide cleavage, 20 min; Potency, µM (series often up to 57.5 µM), inactives show at the highest dose activity change, negative = active; actives 1.9% (n = 340,000); AID 651965, 2013; active = well fitted falling curve with a large enough effect; inconclusive = small, poorly fitted or top-dose-only effect; inactive = no such curve, though single readings can be large or run the other way; also: potency is read from the fitted curve at half-maximal effect; the source files actives as falling curves though it sought activators and does not explain the sign; nearly all actives have a fitted effect of over 65% in size
Target sequence (P80244 whole entry, looked up): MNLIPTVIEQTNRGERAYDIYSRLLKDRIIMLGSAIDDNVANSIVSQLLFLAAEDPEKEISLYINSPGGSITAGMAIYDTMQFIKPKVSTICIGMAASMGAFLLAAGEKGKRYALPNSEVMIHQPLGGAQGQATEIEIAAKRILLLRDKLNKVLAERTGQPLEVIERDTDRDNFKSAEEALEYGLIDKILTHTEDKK
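ClpP 10 microg/mL final, pH 8 Tris/KCl buffer with BSA, glycerol, Tween-20; compound pinned in; FRET-FV substrate; RT 20 min; Ex320/Em430; ΔFRET vs ADEP 5.8 microM, DMSO, no enzyme.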
DRD3 antagonist = qHTS of D3 Dopamine Receptor Antagonist: qHTS; AID 652054, 2013; D3R cells, DiscoveRx beta-arrestin luminescence, antagonist mode; stronger effect = lower value; D(3) dopamine receptor (Homo sapiens), P35462; actives 2.5% (n = 360,000); max response, negative = inhibition, %; in the data active = max response below about -50%; inconclusive = no clear call, values can overlap the other calls; also: % is scaled to controls: 0 for no effect and ±100 for the full control effect
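Cells plated overnight at 1500 cells/well, then exposed to library compounds with dopamine controls for 90 minutes at 37 degrees C. DiscoveRx reagent added for 30–60 minutes at room temperature; luminescence read, quantitative HTS format.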
DRD3 agonist = qHTS of D3 Dopamine Receptor Agonist: qHTS; D3R DiscoveRx beta-arrestin cells, luminescence, 90 min; actives 0.58% (n = 410,000); AID 652048, 2013; max activation, %; in the data active = max activation above about 30%; also: 0% is about no effect
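Cells at 1500/well, incubated overnight, then treated with pinned compounds (dopamine as control) for 90 min at 37 degrees C. DiscoveRx reagent added for 30 - 60 minutes at room temperature; luminescence read.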
TDP1 cell CPT = qHTS for Inhibitors of human tyrosyl-DNA phosphodiesterase 1 (TDP1): qHTS in cells in presence of CPT; chicken DT40 Tdp1-/-;hTDP1 cells + 20 nM CPT, ATP luminescence, 48 h; Potency, µM (titrated, usually from 46.2 µM), without a hit: at the highest dose activity change, negative = growth inhibition, most hits filed as inhibitors; actives 12% (n = 420,000); also: potency is read from the fitted curve at half-maximal effect; % is scaled to controls: 0 for no effect and ±100 for the full control effect; nearly all actives have a fitted effect of over 55% in size
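Chicken DT40 Tdp1-/- cells complemented with human TDP1, 400 cells/well, exposed to compounds plus 20 nM camptothecin for at least 48 h at 37 C; viability read as ATP content by CellTiter-Glo luminescence.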
TDP1 cell noCPT = qHTS for Inhibitors of human tyrosyl-DNA phosphodiesterase 1 (TDP1): qHTS in cells in absence of CPT | DT40 Tdp1-/- hTDP1 cells, no CPT, ATP luminescence, 48 h | Potency, µM (top dose mostly 46.2 µM), for inactives: at the top dose activity change, negative = growth inhibition, usual class: inhibitors | actives 15% (n = 420,000); also: potency is read from the fitted curve at half-maximal effect; % is scaled to controls: 0 for no effect and ±100 for the full control effect; nearly all actives have a fitted effect of over 55% in size
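Growth of hTDP1-complemented DT40 Tdp1-knockout cells is measured by ATP luminescence after at least 48 hr compound exposure at 37 °C, with DMSO substituting for the 20 nM CPT used in the parallel screen.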
IL-1B inflam inh = qHTS for Inhibitors of Inflammasome Signaling: IL-1-beta AlphaLISA Primary Screen | AID 743279, 2014 | actives 4.7% (n = 360,000) | THP-1 LPS/ATP IL-1B secretion, AlphaLISA, 16 h; stronger effect = lower value | activity change, % at 57.5 µM; in the data active = activity change below about -50%; inconclusive = mostly about -30% to -49%; also: % is scaled to controls: 0 for no effect and ±100 for the full control effect
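THP-1 cells pretreated 1 hr with compounds (up to 57.5 uM final), then stimulated with LPS (250 ng/mL final) plus ATP (1.25 mM final); secreted IL-1B measured by AlphaLISA after 16 hr, decreased signal indicating inhibition.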
The depositor's hits bear a star; ? = inconclusive; nt = no result given; ! = a repeat was not active. Hits are enriched below; roughly 21% of the tested compounds scored in any of these assays. Unless noted, calls follow the shape of the dose curve; as a rule, active = well fitted inhibition curve with a large enough effect; inconclusive = small, poorly fitted or top-dose-only effect; inactive = flat fitted curve, though single readings scatter.

SMILES	ClpP mod	DRD3 antagonist	DRD3 agonist	TDP1 cell CPT	TDP1 cell noCPT	IL-1B inflam inh
O=C1/C(=C\c2ccc(C(F)(F)F)cc2)CSc2sccc21	2%	42	1	-1%	8%	-13
COc1ccc(C(=O)CSc2nnc(-c3ccco3)n2CC2CCCO2)cc1 (stereo not drawn)	0%	-4	-2	?	?	-7
COc1ccccc1C(=O)NCC(=O)OC(C)C(=O)NC1CCCCC1C (stereo not drawn)	-5%	-20	3	-9%	-12%	8
COc1ccc(NC(=O)c2cc(=O)c3ccc(C)c(C)c3o2)cc1Cl	2%	nt	9	-29%	?	nt
O=C(COC(=O)c1cccnc1Cl)NCc1ccc(F)cc1	0%	5	-5	-6%	-8%	-9
COc1ccc(NC(=O)c2oc3ccccc3c2NC(=O)COc2ccc(F)cc2)c(OC)c1	1%	nt	-2	?	-16%	nt
COc1cccc(C(=O)Nc2ccccc2OCc2cc(=O)n3ccccc3n2)c1	4%	nt	-12	-22%	?	nt
COc1cccc(C2=CC(=O)C(C(C)(C)C)N2C(C)(C)C)c1 (stereo not drawn)	3%	-24	6	?	21µM*	16
COc1ccccc1CNC(=O)CS(=O)Cc1nc(-c2ccc(OC)c(OC)c2)oc1C (stereo not drawn)	32µM*!	10	4	?	?	-4
O=C(CNC(=O)C(c1ccccc1)c1ccccc1)OCC(=O)c1cccs1	-20%	-4	-5	1.6µM*	1.5µM*	2
COc1cc2c(cc1OC)C1(CCCC1)CNC2c1cccc([N+](=O)[O-])c1 (stereo not drawn)	nt	-77*	-35	-4%	?	5
Cc1nc2nc(SCC(=O)NCCN3CCOCC3)nn2c(C)c1Cc1ccccc1	-8%	11	2	4%	3%	16
CC(C)C[C@H](NC(=O)c1nc[nH]c1C(=O)N1CCC(C)CC1)C(=O)OCc1ccccc1	2%	13	-9	?	-18%	-9
O=C(COc1ccc2c3c(c(=O)oc2c1)CCCC3)NCCCN1CCOCC1	4%	-6	-7	-8%	4%	1
CCOC(=O)C1C2C=CC3(CN(Cc4cccs4)C(=O)C13)O2 (stereo not drawn)	0%	6	-4	?	21µM*	-1
Cc1cccc(-c2ccc3c(c2)C2CC3CCN2)c1 (stereo not drawn)	0%	0	1	21µM*	15µM*	0
O=C(Cn1cnc2c(nnn2Cc2ccccc2)c1=O)N1CCN(c2ccccc2)CC1	0%	13	1	?	23µM*	-18
CCCCNC(=O)C1(C)CCC(=O)N1CCc1c[nH]c2ccccc12 (stereo not drawn)	-7%	24	-2	1%	-4%	7
O=C(COc1ccc(Br)cc1)N(Cc1nnc(-c2ccccc2Cl)o1)C1CC1	-2%	-8	-1	23µM*	23µM*	-4
CCc1nn(C(C)C(=O)NCCN2CCN(c3cccc(C)c3C)CC2)c(=O)c2cc3occc3n12 (stereo not drawn)	-2%	-59*	-9	?	16µM*	?
CC(C)C[C@H]1CN([C@@H](Cc2ccc(O)cc2)CN2CCC[C@@H]2CN2C(=O)C(=O)NC[C@@H]2Cc2ccccc2)C(=O)C(=O)N1CC1CCCCC1	0%	-14	7	?	?	?
CCn1ccnc1CN1CCc2c([nH]c3ccccc23)C1CC(C)C (stereo not drawn)	-7%	13	0	?	16µM*	-4
Cn1cc([C@]2(O)C(=O)Nc3cccc(Cl)c32)c2ccccc21	2%	21	3	?	?	3
